For 40 compounds, growth inhibition results are on record in PubChem BioAssay (NCI).

This is part of a sample that, as a whole, favours compounds with a hit. Of some 79,000 tested, about 15% had one in any assay. Activity calls are given as the source filed them. No stated cut-off is given here; in the data, active means growth inhibition above about 70%; inactive means the rest. Where a SMILES comes first, the peptide text is derived from it. The star is where a group is joined. Boc = CC(C)(C)OC(=O)*

The first assay in a line: NCI Yeast Anticancer Drug Screen. Data for the bub3 strain (AID 167). Conditions: S. cerevisiae bub3 mutant strain, at 50.0 µM, active compounds read high. In outline: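 Readout: yeast growth inhibition, expressed relative to vehicle-only wells. The test organism is a mutant strain from a panel with lesions in DNA repair or checkpoint genes.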
`C=CCCC1CN2CCc3cc(OC)c(OC)cc3C2CC1=O` (stereo not given): the growth inhibition is 28.4% (inactive).

For `COC(=O)CCSC(=S)NCc1ccccc1`, the growth inhibition was -3.45% (inactive).

For the compound `CN(C)CC1CCC/C(=C\c2ccc(N(C)C)cc2)C1=O` (stereo not given), the growth inhibition is 6.2% (inactive).

In the case of `O=Cc1ccccc1[N+](=O)[O-]`, the growth inhibition was 6.75% (inactive).

Consider `Cc1cccc(C)c1Nc1cc(=O)[nH]c(=O)[nH]1`, for which the growth inhibition was -11.6% (inactive).

As to `S=C(Nc1ccc(I)cc1)SCc1ccc2c(c1)OCO2`, the growth inhibition is -3.65% (inactive).

Take `CC(=O)CC(=O)NCCCc1ccccc1`: the growth inhibition is -6.9% (inactive).

As for `Cc1c2cnccc2c(C)c2c1c1ccccc1n2CCCCCC#N`, the growth inhibition is 98.5% (active).

Turning to `c1ccc(N2CCCC2(c2ccccc2)c2ccccc2)cc1`, the growth inhibition is 22.9% (inactive).

Take `COC(=O)CCCCC#CCCCCC(=O)OC`: the growth inhibition is 12.2% (inactive).

As to `CCCc1cc(OC(=O)c2c(O)cc(OC)cc2CCC)cc(O)c1C(=O)O`, the growth inhibition was 32% (inactive).

On to `Nc1ncnc2nc(-c3ccc(C(=O)c4cccc([N+](=O)[O-])c4)cc3)[nH]c12`, for which the growth inhibition was 14.6% (inactive).

Consider `CN(C)c1ccc(/C=c2\[nH]c(=O)/c(=C\c3ccc(N(C)C)cc3)[nH]c2=O)cc1`, for which the growth inhibition was -8.55% (inactive).

In the case of `O=C(NCCCl)NCc1cccc2c1CCCC2`, the growth inhibition was -3.1% (inactive).

As for `Nc1ccc2c(c1)Cc1cccc(N)c1-2`, the growth inhibition is 7.2% (inactive).

Take `N#CNC(=NCC1CCCO1)Nc1cccnc1` (stereo not given): the growth inhibition was 23.9% (inactive).

With `CC(=O)OCC1OC(OC(C)=O)C(NC(=O)CN(Cc2ccccc2)S(C)(=O)=O)C(OC(C)=O)C1OC(C)=O` (stereo not given), the growth inhibition was 0.35% (inactive).

Consider `O=C1CCCCCCCS(=O)(=O)C1`, for which the growth inhibition is -4.95% (inactive).

For `CCc1c(COC(=O)NC)c(COC(=O)NC)cc2c1[nH]c1ccccc12`, the growth inhibition was -41% (inactive).

Take `O=c1[nH]c2nc[nH]c(=O)c2[nH]1`: the growth inhibition is -6.05% (inactive).

Consider `CCCCCCCCCCCCCC(=O)OCCN(C)C`, for which the growth inhibition is -14.4% (inactive).

In the case of `[N-]=[N+]=Nc1ccccc1C(=O)NCCCNC(=O)c1ccccc1N=[N+]=[N-]`, the growth inhibition was 19.4% (inactive).

For `CCCC(=O)c1ccccc1`, the growth inhibition was 26.1% (inactive).

For the compound `CCOc1ccc(C(=O)C=O)cc1`, the growth inhibition was 9.55% (inactive).

Take `CC(C)COS(=O)(=O)O`: the growth inhibition was 15.2% (inactive).

Consider `C=C1CCC2[C@](C)(CCC[C@]2(C)C(=O)O)[C@@H]1CCc1ccoc1` (stereo not given in full), for which the growth inhibition is 73.8% (active).

Regarding `Cc1ccc(C)[nH]1`, the growth inhibition is -4.4% (inactive).

Consider `C=C1C(C(=O)O)C1C(=O)O` (stereo not given), for which the growth inhibition is 2.9% (inactive).

In the case of `CCOCCOCCOC(=O)c1ccccc1O`, the growth inhibition was 11.2% (inactive).

Turning to `COc1ccccc1NC(=O)CC(=O)n1nc(C)c(N=Nc2ccccc2C(=O)O)c1C`, the growth inhibition was -15.8% (inactive).

Regarding `Cc1ccc(C(=O)N/N=C/c2ccc(N(C)C)cc2Cl)cc1`, the growth inhibition is 61% (inactive).

With `CCOC(=O)c1c(NC2=NCCC2)n[nH]c1N`, the growth inhibition was -18.6% (inactive).

`O=[N+]([O-])c1ccccc1C1N2CCCCC2[C@@H]2c3[nH]c4ccccc4c3CCN12` (stereo not given in full): the growth inhibition is 3.05% (inactive).

In the case of `Cn1cc(/C=C\C(=O)O)c2ccccc21`, the growth inhibition is -26.9% (inactive).

Consider `CCCCCCCCCCCCCCCCN1c2ccccc2C(C)(C)C12C=Cc1cccc([N+](=O)[O-])c1O2` (stereo not given), for which the growth inhibition is -3.1% (inactive).

Take `CC1(C)CNC[C@@](C)(O)C(=O)NC(C)(C)CNC[C@@](C)(O)C(=O)N1`: the growth inhibition is -46.3% (inactive).

Regarding `Cc1ccc(N2CCN(CCC(=O)O)CC2)cc1`, the growth inhibition is -41.6% (inactive).

For the compound `Nc1cccc2c(O)cc(S(=O)(=O)O)cc12`, the growth inhibition is -0.4% (inactive).

In the case of `CCOC(=O)C1C(=O)CC(C)(O)C(C(=O)OCC)C1c1ccc(N(C)C)cc1` (stereo not given), the growth inhibition was -1.4% (inactive).

Regarding `COC(=O)C(Cc1c[nH]c2ccccc12)NC(=O)C(Cc1c[nH]c2ccccc12)NC(=O)C(Cc1c[nH]c2ccccc12)NC(=O)OC(C)(C)C` (stereo not drawn) (Boc-Trp-Trp-Trp-OMe; configuration not given here), the growth inhibition was -3.6% (inactive).

Another assay can be described thus: NCI Yeast Anticancer Drug Screen. Data for the mlh1 rad18 strain (AID 175). The following applies: S. cerevisiae mlh1 rad18 strain growth inhibition; at 50.0 µM; active compounds read high. In outline:
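Growth inhibition of the yeast strain was measured after compound exposure and expressed relative to vehicle-treated controls. The strain carries defined defects in DNA damage repair.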
As to `C=CCCC1CN2CCc3cc(OC)c(OC)cc3C2CC1=O` (stereo not given), the growth inhibition is 20.1% (inactive).

As to `COC(=O)CCSC(=S)NCc1ccccc1`, the growth inhibition is -12.7% (inactive).

Regarding `CN(C)CC1CCC/C(=C\c2ccc(N(C)C)cc2)C1=O` (stereo not given), the growth inhibition is -34.3% (inactive).

With `O=Cc1ccccc1[N+](=O)[O-]`, the growth inhibition is 17.9% (inactive).

On to `Cc1cccc(C)c1Nc1cc(=O)[nH]c(=O)[nH]1`, for which the growth inhibition is -12.2% (inactive).

Regarding `S=C(Nc1ccc(I)cc1)SCc1ccc2c(c1)OCO2`, the growth inhibition is 23.8% (inactive).

On to `CC(=O)CC(=O)NCCCc1ccccc1`, for which the growth inhibition is -11.9% (inactive).

With `Cc1c2cnccc2c(C)c2c1c1ccccc1n2CCCCCC#N`, the growth inhibition is 98.8% (active).

With `c1ccc(N2CCCC2(c2ccccc2)c2ccccc2)cc1`, the growth inhibition was 28.4% (inactive).

On to `COC(=O)CCCCC#CCCCCC(=O)OC`, for which the growth inhibition was 12.9% (inactive).

In the case of `CCCc1cc(OC(=O)c2c(O)cc(OC)cc2CCC)cc(O)c1C(=O)O`, the growth inhibition is 24.5% (inactive).

`Nc1ncnc2nc(-c3ccc(C(=O)c4cccc([N+](=O)[O-])c4)cc3)[nH]c12`: the growth inhibition was -13.2% (inactive).

Regarding `CN(C)c1ccc(/C=c2\[nH]c(=O)/c(=C\c3ccc(N(C)C)cc3)[nH]c2=O)cc1`, the growth inhibition was 16.2% (inactive).

Take `O=C(NCCCl)NCc1cccc2c1CCCC2`: the growth inhibition was -24.2% (inactive).

On to `Nc1ccc2c(c1)Cc1cccc(N)c1-2`, for which the growth inhibition is 1.9% (inactive).

Take `N#CNC(=NCC1CCCO1)Nc1cccnc1` (stereo not given): the growth inhibition was -2.35% (inactive).

With `CC(=O)OCC1OC(OC(C)=O)C(NC(=O)CN(Cc2ccccc2)S(C)(=O)=O)C(OC(C)=O)C1OC(C)=O` (stereo not given), the growth inhibition was -4.05% (inactive).

In the case of `O=C1CCCCCCCS(=O)(=O)C1`, the growth inhibition is -0.2% (inactive).

Regarding `CCc1c(COC(=O)NC)c(COC(=O)NC)cc2c1[nH]c1ccccc12`, the growth inhibition is -14.6% (inactive).

Take `O=c1[nH]c2nc[nH]c(=O)c2[nH]1`: the growth inhibition is 6.05% (inactive).

Turning to `CCCCCCCCCCCCCC(=O)OCCN(C)C`, the growth inhibition is -12.4% (inactive).

Take `[N-]=[N+]=Nc1ccccc1C(=O)NCCCNC(=O)c1ccccc1N=[N+]=[N-]`: the growth inhibition is 16% (inactive).

As to `CCCC(=O)c1ccccc1`, the growth inhibition is 21.9% (inactive).

As to `CCOc1ccc(C(=O)C=O)cc1`, the growth inhibition was 27.2% (inactive).

In the case of `CC(C)COS(=O)(=O)O`, the growth inhibition is 27.1% (inactive).

For the compound `C=C1CCC2[C@](C)(CCC[C@]2(C)C(=O)O)[C@@H]1CCc1ccoc1` (stereo not given in full), the growth inhibition is 78.8% (active).

As for `Cc1ccc(C)[nH]1`, the growth inhibition is 18.1% (inactive).

As for `C=C1C(C(=O)O)C1C(=O)O` (stereo not given), the growth inhibition is -2.25% (inactive).

With `CCOCCOCCOC(=O)c1ccccc1O`, the growth inhibition was 4.4% (inactive).

On to `COc1ccccc1NC(=O)CC(=O)n1nc(C)c(N=Nc2ccccc2C(=O)O)c1C`, for which the growth inhibition is -9.5% (inactive).

On to `Cc1ccc(C(=O)N/N=C/c2ccc(N(C)C)cc2Cl)cc1`, for which the growth inhibition is 21.9% (inactive).

For the compound `CCOC(=O)c1c(NC2=NCCC2)n[nH]c1N`, the growth inhibition is 5.9% (inactive).

On to `O=[N+]([O-])c1ccccc1C1N2CCCCC2[C@@H]2c3[nH]c4ccccc4c3CCN12` (stereo not given in full), for which the growth inhibition is 8.3% (inactive).

As for `Cn1cc(/C=C\C(=O)O)c2ccccc21`, the growth inhibition was 6.4% (inactive).

In the case of `CCCCCCCCCCCCCCCCN1c2ccccc2C(C)(C)C12C=Cc1cccc([N+](=O)[O-])c1O2` (stereo not given), the growth inhibition was -3.2% (inactive).

For the compound `CC1(C)CNC[C@@](C)(O)C(=O)NC(C)(C)CNC[C@@](C)(O)C(=O)N1`, the growth inhibition is -9.2% (inactive).

Turning to `Cc1ccc(N2CCN(CCC(=O)O)CC2)cc1`, the growth inhibition was 22.4% (inactive).

`Nc1cccc2c(O)cc(S(=O)(=O)O)cc12`: the growth inhibition is 21.6% (inactive).

On to `CCOC(=O)C1C(=O)CC(C)(O)C(C(=O)OCC)C1c1ccc(N(C)C)cc1` (stereo not given), for which the growth inhibition was -10.2% (inactive).

For `COC(=O)C(Cc1c[nH]c2ccccc12)NC(=O)C(Cc1c[nH]c2ccccc12)NC(=O)C(Cc1c[nH]c2ccccc12)NC(=O)OC(C)(C)C` (stereo not drawn) (Boc-Trp-Trp-Trp-OMe; configuration not given here), the growth inhibition was 1.5% (inactive).
